Only some compounds are listed: those with a hit (about 2.1% of all), similar ones and a draw of the others.
STK33 kin inh = blocks human STK33 kinase activity. Q9BYT3. ADP-Glo luminescence, MBP substrate. inhibition, % at 12.5 µM. actives 0.44% (n = 27,000). AID 2322; in the data active = inhibition above about 20%; inconclusive = no clear call, values can overlap the other calls
Target sequence (Q9BYT3 whole entry, looked up): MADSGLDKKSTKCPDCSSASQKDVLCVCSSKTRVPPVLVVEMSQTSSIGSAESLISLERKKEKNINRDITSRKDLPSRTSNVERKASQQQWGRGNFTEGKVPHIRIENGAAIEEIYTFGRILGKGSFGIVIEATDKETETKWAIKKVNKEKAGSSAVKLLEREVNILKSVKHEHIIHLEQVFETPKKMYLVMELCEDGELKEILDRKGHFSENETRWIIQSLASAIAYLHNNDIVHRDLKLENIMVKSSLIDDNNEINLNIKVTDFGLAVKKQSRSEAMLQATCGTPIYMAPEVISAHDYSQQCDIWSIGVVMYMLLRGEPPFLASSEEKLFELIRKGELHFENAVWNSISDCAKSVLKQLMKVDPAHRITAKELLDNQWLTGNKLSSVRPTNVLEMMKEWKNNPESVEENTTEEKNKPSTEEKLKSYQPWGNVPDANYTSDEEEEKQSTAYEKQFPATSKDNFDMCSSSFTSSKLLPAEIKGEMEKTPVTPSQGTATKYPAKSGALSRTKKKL
ID4 binder = binders of human ID4 protein | small molecule microarray, Flag-ID4 binding, fluorescence F/B | calls only | actives 1.2% (n = 31,000) | AID 624137; call rule not given here;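 also: a binder raises fluorescence above local background on the spot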
mut p53 react = mutant p53 pathway reactivation. activation, % at 9.98 µM. actives 1.5% (n = 28,000). SW480 PUMA-promoter luciferase; in the data active = activation above about 52%; inconclusive = no clear call, values can overlap the other calls
* = called active by the depositor; i = inactive; ? = inconclusive; . = not tested or not shown; + = active, no number.

SMILES	STK33 kin inh	ID4 binder	mut p53 react
O=C(NCc1nc2ccccc2[nH]1)C1=C[C@H](C2CC2)C[C@H](OCc2ccc(CO)cc2)O1	.	+	.
O=C1C(=O)N(CCCn2ccnc2)C(c2cccs2)C1C(=O)c1cc2ccccc2o1 (stereo not given)	1	i	5
COc1ccc(-c2cc(=O)c3c(OC)cc(OC)cc3o2)cc1	1	.	.
O=C(O)COc1ccc(NC(=O)c2ccc(NC(=O)c3ccco3)cc2)cc1	12	+	-14
C[C@H](CO)N1C[C@H](C)[C@@H](CN(C)C(=O)Nc2ccc3c(c2)OCO3)Oc2ccc(NC(=O)Cc3ccccc3)cc2CC1=O	.	+	5
CC1=C(C(=O)OCc2ccccc2)C2(O)C(=O)c3ccccc3C2(O)N1 (stereo not given)	.	i	3
O=C(COc1ccc(Cl)cc1Cl)Nc1ccc(-c2nc3ccccc3s2)c(O)c1	5	i	8
COc1ccccc1OCC(=O)Nc1cccc(-c2nc3ccccc3s2)c1	5	i	67*
CNC[C@@H]1Oc2ccc(NC(=O)Cc3cn(C)c4ccccc34)cc2CC(=O)N([C@@H](C)CO)C[C@H]1C	.	+	-4
CC(C)c1onc(-c2c(Cl)cccc2Cl)c1COc1ccc(/C=C/c2cccc(C(=O)O)c2)c(Cl)c1	.	i	67*
COc1cccc(NC(=O)CNC(=O)c2ccccc2)c1	-2	i	57*
O=C(NCCc1nc2ccccc2[nH]1)c1ccc(-c2ccccc2)cc1	-1	i	-2
Cc1ccc(S(=O)(=O)N2CCN(C(=O)CSc3nnc4sc5ccccc5n34)CC2)cc1	-3	i	4
COc1cccc(OC)c1C(=O)N(Cc1nc(-c2ccc(Cl)cc2)no1)C(C)C	0	i	15
C=C(C)C(=O)Nc1ccc(Oc2ccccc2F)nc1	.	i	-5
Cc1ccc(-c2nnc(SCC(=O)Nc3ccccc3F)n2C)cc1	-1	i	60*
COc1ccc(OCC(=O)Nc2ccc(-c3nc4ccccc4s3)c(Cl)c2)cc1	1	i	-10
C[C@H]1CN([C@@H](C)CO)C(=O)c2cc(C3=CCCCC3)cnc2O[C@@H]1CN(C)Cc1ccccc1	.	i	.
COc1cc(/C=C/c2cc(O)cc(O)c2)ccc1O[C@@H]1O[C@H](CO)[C@@H](O)[C@H](O)[C@H]1O	-1	i	66*
O=C(O)CNc1ncnc2oc(-c3ccccc3)c(-c3ccccc3)c12	43*	i	9
C[C@H](CO)N1C[C@H](C)[C@H](CN(C)S(=O)(=O)c2cccs2)OCCCC[C@H](C)Oc2ccc(NS(C)(=O)=O)cc2C1=O	.	i	-2
COC(=O)c1cc(-c2ccccc2)sc1NC(=S)Nc1ccn(C)n1	0	i	48
COc1ccccc1CC(=O)Nc1ccc(-c2noc(-c3ccccc3C)n2)cc1	-1	i	31
COc1ccc(-c2cc(=O)c3c(O)cc(O)cc3o2)cc1	25*	.	95*
COc1ccc(-c2cc(C(F)(F)F)nc(SCC(=O)Nc3ccc(C)cc3)n2)cc1	12	i	-6
SMILES	STK33 kin inh	ID4 binder	mut p53 react
COC(=O)c1ccccc1NC(=O)NCc1ccc(C(=O)O)cc1	1	+	-4
CS(=O)(=O)N(CC(=O)Nc1ccc(Cl)cc1)c1cccc([N+](=O)[O-])c1	-17	i	-7
Cc1ccc2nc(-c3ccc(NC(=O)CSc4nnc(C)s4)cc3)sc2c1	0	i	-63
Cc1cc(N(CC(=O)Nc2ccc(F)c(Cl)c2)S(C)(=O)=O)ccc1Br	1	i	-9
CC(=O)NCCc1nc2cc(NC(=O)Nc3ccccc3)ccc2n1C	3	i	3
COc1cc(OC)nc(NC(=O)CSc2nc3ccccc3o2)n1	1	i	-17
O=c1c(-c2c(O)cc(O)c3c(=O)cc(-c4ccc(O)cc4)oc23)c(-c2ccc(O)cc2)oc2cc(O)cc(O)c12	3	.	.
COc1ccc(NC(=O)CSc2nc3ccccc3c(=O)n2-c2ccc(C)cc2)cc1Cl	2	i	-2
CC1(C)CC(=O)C=C(Sc2nc3cc(Cl)ccc3s2)C1	3	.	.
Nc1nc(SCC(=O)c2ccc(Cl)cc2Cl)n[nH]1	0	i	-5
C[C@H](CO)N1C[C@H](C)[C@@H](CN(C)S(=O)(=O)c2cccs2)OCCCC[C@H](C)Oc2ccc(NS(C)(=O)=O)cc2C1=O	.	+	7
C=CCOC(=O)[C@H]1[C@@H]2C(=O)O[C@@H](c3ccccc3)[C@@H](c3ccccc3)N2[C@@H](c2ccc(OCCOC(=O)[C@H]3C[C@H]4C(=O)N5CCC[C@H]5C(=O)N4[C@H]3c3ccc(O)cc3)cc2)[C@]12C(=O)Nc1ccccc12	.	i	.
CNC[C@@H]1Oc2ccc(NC(=O)Nc3ccc4c(c3)OCO4)cc2C(=O)N([C@H](C)CO)C[C@H]1C	.	+	-14
